The entries come from a sample that favours hits as a whole.
TTR transcr act: increases transthyretin transcription; SH-SY5Y TTR promoter Gaussia luciferase, luminescence; 100% = recombinant luciferase protein wells; hit rate 1.3% among 92,000; activation, % at 16.7 µM;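 active means activation above the mean of all tested compounds plus 3 SD, cut at about 9.5% in these data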;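 further: cells exposed to compounds for one day before reading; 0% = median of all test compound wells on the plate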
HuH7 TTR inh: counter-screen for TTR activators: TTR transcription inhibitors in HuH7 cells; HuH7 TTR promoter-Gaussia luciferase reporter, luminescence; AID 1117279; inhibition, % at 16.7 µM; shares compounds with TTR transcr act; hit rate 4% among 1,100;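 active means average inhibition above the solvent-only control wells' mean plus 3 SD, cut at about 15% in these data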;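 further: 0% = cells with DMSO only and 100% = cells with inhibitor control FD; inhibitors lower well luminescence so higher value means more inhibition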
TTR up confirm: confirmation of human transthyretin transcription activators; shares compounds with TTR transcr act; SHSY5Y TTR promoter Gaussia luciferase, luminescence; 100% = purified Lucia enzyme wells, no cells; activation, % at 16.7 µM; 1,100 tested, under 10 active; AID 1117280;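 active means mean activation above a set limit taken from the earlier primary screen, cut at about 11% in these data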;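 further: 0% = DMSO-treated cells and 100% = recombinant Lucia luciferase without cells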
Numbers without * were called inactive.

SMILES	TTR transcr act	others
COC(=O)[C@]12CCCCC=C1N(Cc1ccc(OC)cc1)C(=O)[C@@H]2CC(=O)N1CCN(C(=O)C2CC2)CC1	1
O=C(N/N=C/c1ccc(O)c(O)c1)N/N=C/c1ccc(O)c(O)c1	11*	HuH7 TTR inh=-10;TTR up confirm=-1
COc1ccc(-c2cc3ccccc3oc2=O)cc1NC(=O)c1cccnc1	-2
CC(C)NC(=O)N(C)C[C@H]1Oc2ccc(NC(=O)Cn3cnnn3)cc2C(=O)N([C@H](C)CO)C[C@@H]1C	0
CCCC1CCC2(CCCN2CCOC(=S)Nc2ccccc2OC)CC1 (stereo not drawn)	-1
O=C(O)CCc1nn2cc(-c3ccccc3)nc2[nH]c1=O	-1
COc1cc(NC(=O)c2cc(C)on2)cc(C(=O)Nc2cccc(C(F)(F)F)c2)c1	-1
Cc1ccc(C(=O)OCC(=O)NCc2cccs2)cc1	11*	HuH7 TTR inh=-6;TTR up confirm=0
CCOc1ccc(-c2csc(N3CCC(C(N)=O)CC3)n2)cc1	-2
c1nc(NCC2CC2)c2cc(-c3ccc4c(c3)OCO4)ccc2n1	0
Cc1ccc2c(n1)sc1c(-c3ccccc3)c(C#N)c(N)nc12	0
O=S(=O)(Nc1ccccn1)c1cnc(Cl)c(Br)c1	20*	HuH7 TTR inh=-8;TTR up confirm=0
COc1ccc(NC(=O)CCN2C(=O)NC3(CCCC3)C2=O)cc1Cl	2
O=C(OCC#CCSc1nnc(-c2cccc3ccccc23)o1)c1ccsc1	-1
CCN(CC)S(=O)(=O)c1ccc2c(c1)nc(SC(C)C(N)=O)n2-c1ccc(OC)cc1 (stereo not drawn)	26*	HuH7 TTR inh=6;TTR up confirm=-2
CCCCSc1nc(O)c(Cc2ccccc2)c(=O)[nH]1	2
O=C(NCCO)[C@H](Cc1ccccc1)NC1(C(=O)NCCc2c[nH]c3ccccc23)CCCCC1	4
COc1cc(NS(=O)(=O)c2ccc(NC(=S)NC(C)=O)cc2)nc(OC)n1	17*	HuH7 TTR inh=-20;TTR up confirm=-1
Cc1ccccc1NC(=O)C1C2CCC(O2)C1C(=O)O (stereo not drawn)	2
COc1ccccc1-c1nnc(SCC#CCOC(=O)c2ccc(F)cc2)o1	-1
CCCC1CCC2(CC1)CCC2OC(=O)Nc1ccc(C)cc1 (stereo not drawn)	-1
CCCCCCCCN1C(=O)[C@@H](CC(=O)NCCc2ccccc2OC)C[C@@]2(C(=O)OC)C1=C[C@H](C(C)C)O[C@@H]2C1CC1	0
COCCOC(=O)N(C)C[C@@H]1OCCCC[C@H](C)Oc2ccc(NC(=O)Nc3ccccc3)cc2C(=O)N([C@@H](C)CO)C[C@H]1C	2
NC(=NCCc1ccc(Cl)cc1)NS(=O)(=O)c1ccccc1	8
O=C(Nc1cccc(F)c1)c1cc(S(=O)(=O)N2CCC(C(=O)O)CC2)ccc1F	-1
SMILES	TTR transcr act	others
CC(=O)c1csc(-c2ccccc2)n1	-1
CNC(=S)N(Cc1ccco1)Cc1cc2cc3c(cc2[nH]c1=O)OCCO3	-2
CCN(C[C@H]1N[C@@](Cc2ccccc2)(C(=O)OC)[C@H]2C(=O)N(Cc3ccccc3)C(=O)[C@@H]12)C(=O)c1ccccc1	-1
NC(=O)[C@@H]1CCCN1C(=O)c1cc(COc2ccc3c(c2)CCCC3)on1	10*	HuH7 TTR inh=-8;TTR up confirm=-1
COC(=O)C1=C(C)OC(N)=C(C#N)C1c1ccccc1F (stereo not drawn)	2
C=C(C)C(=O)Nc1cccc(C2=NOC3(C2)C[C@@H](C(N)=O)N(C(=O)C2(C)CC2)C3)c1 (stereo partly drawn)	5
CC(C)[C@@H]1OC(=O)[C@@H]2CCCN2C(=O)[C@H](C)OC(=O)[C@H](C)[C@@H](C(C)C)NC(=O)[C@@H]2CCCN2C(=O)[C@H]([C@H](C)Cc2ccccc2)NC(=O)[C@@H]2CCCN2C(=O)[C@@H](C(C)C)N(C)C1=O	0
O=C(OCc1cn(Cc2ccc(F)cc2F)nn1)N1CCOCC1	-1
O=[N+]([O-])c1ccc(CN2CCOCCOCCN(Cc3ccc([N+](=O)[O-])cc3Cl)CCOCC2)c(Cl)c1	-1
CCOc1ccc(NC(=O)CN(C)C(=O)c2ccncc2)cc1OCC	-1
CCCCNC(=O)O[C@H]1CC[C@@]23CCCN2C(=O)CCC[C@H]3[C@H]1C	-1
CCCCNC(=O)Nc1c(C(=O)OCC)[nH]c2ccccc12	1
COC(=O)[C@]12C[C@H](CC(=O)NCC3CCCCC3)C(=O)N(CCc3ccc(OC)c(OC)c3)C1=C[C@H](C(C)C)O[C@@H]2C1CC1	3
C#CCOCCOCCOCCNc1nc(N2CCN(C(=O)[C@H](CCCCN)n3cc([C@@H](N)C(C)CC)nn3)CC2)nc(N2CCN(C(=O)[C@H](CCCCN)n3cc([C@@H](N)C(C)CC)nn3)CC2)n1 (stereo partly drawn)	0
COC(=O)[C@]12C[C@H](CC(=O)NCc3ccc(C)o3)C(=O)N(Cc3ccco3)C1=C[C@H](C1CCCC1)O[C@@H]2C	1
COc1ccc(OC)c(NC(=O)C2CC2c2ccccc2)c1 (stereo not drawn)	-2
COc1ccc(/C=C(\C#N)C(=O)OCC(=O)NC(C)c2ccccc2)cc1 (stereo not drawn)	17*	HuH7 TTR inh=-12;TTR up confirm=0
Cc1nc(NCC2CCCO2)c2oc3ccccc3c2n1 (stereo not drawn)	0
O=C(Nc1ccc2c(c1)Cc1ccccc1-2)NC1CCCCN(Cc2ccc(Cl)cc2)C1=O (stereo not drawn)	-1
Cc1ccc(CNC(=O)Cc2ccc(-c3ccccc3)cc2)cc1	13*	HuH7 TTR inh=53*;TTR up confirm=-2
COC(=O)[C@]12C[C@H](CC(=O)NCc3cccc4ccccc34)C(=O)N(CCC3=CCCCC3)C1=C[C@H](C1CCCC1)O[C@@H]2C	2
COc1ccccc1C(O)c1nccn1C (stereo not drawn)	14*	HuH7 TTR inh=-4;TTR up confirm=-1
CCc1ccc(Nc2nc(N3CCOCC3)nc(N3CCOCC3)n2)cc1	1
COc1cccc(CN2CCNC(=O)C2CC(=O)NC2CCCCCCC2)c1 (stereo not drawn)	-2
O=C(CNC(=S)N(Cc1ccccc1)Cc1cccnc1)NC1CC1	5
SMILES	TTR transcr act	others
Cc1ccc([C@@H]2CC=C(C(=O)O)[C@H](c3ccccc3)N2S(=O)(=O)c2ccc(C)cc2)cc1	-1
C[C@H]1[C@@H](NC(=O)Cc2ccsc2)CC[C@@]23CCCN2C(=O)CCC[C@@H]13	2
CC(C)n1nnnc1C1(C)CCSCC(=O)N1Cc1cccc(C(F)(F)F)c1 (stereo not drawn)	3
CCN(C[C@H]1N[C@@](Cc2ccccc2)(C(=O)OC)[C@H]2C(=O)N(Cc3ccccc3)C(=O)[C@@H]12)C(C)=O	12*	HuH7 TTR inh=-12;TTR up confirm=1
COC(=O)[C@]12C[C@H](CC(=O)N3CCC(c4ccccc4)CC3)C(=O)N(Cc3ccc(Cl)cc3Cl)C1=C[C@H](C(C)(C)C)O[C@@H]2C	1
CCc1cc(=O)oc2c(C)c(OCC(=O)NCCCN3CCOCC3)ccc12	6
Fc1cccc(Cn2ccc3ccc(-c4ccc5ccn(Cc6cccc(F)c6)c5c4)cc32)c1	1
Cc1cccc(Oc2ccc(C(=O)NC3CCSC3=O)cn2)c1C (stereo not drawn)	14*	HuH7 TTR inh=-2;TTR up confirm=-1
NC(=O)c1c(N)[nH]c(C(=O)c2ccccc2)c1-c1ccccn1	0
COc1ccc(CC(=O)NC2CCCCN(Cc3ccc(Cl)cc3)C2=O)cc1OC (stereo not drawn)	0
COc1ccc([C@@H]2CC=C(C(=O)O)[C@H](c3ccccc3F)N2S(=O)(=O)c2ccccc2C)cc1	14*	HuH7 TTR inh=16*;TTR up confirm=-1
C=CCN1C=C(C(=O)OCC)C(=O)CC1	0
O=C(Cc1cccc(NC(=O)C2CCCN(C(=O)c3ccccc3)C2)c1)Nc1cccc(C(=O)N2CCCCC2)c1 (stereo not drawn)	3
O=C1C[C@H](c2ccc3ccccc3c2)N=C2N1/C(=C\c1ccccc1)[C@@H](c1ccccc1C(F)(F)F)N2Cc1ccc2c(c1)OCO2	0
COc1cccc(NC(=O)Cc2cccs2)c1	-2
CCC(C#Cc1ccccc1)NCc1ccc(OC)cc1OC (stereo not drawn)	1
Cc1nnc(SCC(=O)NN2C(=O)NC3(CCCCC3)C2=O)s1	11*	HuH7 TTR inh=-6;TTR up confirm=-1
COc1ccc(-n2c(C)cc(C(=O)COC(=O)Cn3cnc4ccccc43)c2C)cc1	-3
Cc1cccc(OCC(=O)OCC(=O)c2c(N)n(C)c(=O)n(C)c2=O)c1	11*	HuH7 TTR inh=-7;TTR up confirm=0
O=C(NC1CCCc2c1cnn2-c1ccc(F)cc1F)c1cccs1 (stereo not drawn)	2

Assay outcomes: PubChem BioAssay, The Scripps Research Institute Molecular Screening Center
